Test results reported in PubChem BioAssay AID1259418 (Broad Institute, 2018).
Among all 3,400 compounds or so, about 840 (25%) were called active. Not shown: some 11% with an inconclusive outcome. These entries were drawn from the full list. Results with a measured potency or affinity are listed apart. A number with no mark means an inactive call.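 Rule for the calls: active = fitted half-maximal concentration of signal decrease at or below twice the sample's top tested concentration; inconclusive = flat curve between -70 and -30 percent, or poor fit; inactive = flat within 30 percent, signal rise, or potency above limit.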

Experiment: inhibitors of Toxoplasma growth in IFN-γ-primed HeLa – cell-based, ME49Luc, luciferase, 72 h, dose response (AID 1259418)
Conditions: T. gondii ME49Luc in IFN-y HeLa, active compounds read low, -100% = high-dose IFN-γ control wells; at 19.5 µM unless noted

Compound	max activity
CCc1ccccc1NC(=O)N1CCc2nc(-c3ccc(OC)c(OC)c3)sc2C1	6.34%
CCC(=O)N1CCC2(CC1)Nc1ccc(C)c(C)c1-n1cccc12	-7.02% [at 5 µM]
Cc1nc(OCC(=O)Nc2cc(F)ccc2C)c2ccccc2n1	23.1% [at 10 µM]
Cc1ccc(-c2coc(-c3ccc(NC(=O)c4ccc(F)cc4)cc3)n2)cc1	95.6%
Cc1ccc(-c2ccc([C@H]3[C@@H](CO)N4C(=O)CN(C(=O)NC(C)C)C[C@@H]34)cc2)cc1	46.5%
COc1ccccc1NC(=O)N1CC(=O)N2[C@H](C1)[C@@H](c1ccc(C#CC(C)C)cc1)[C@@H]2CO	-17.8%
Cc1ccc(-c2ccc([C@@H]3[C@H](CO)N4C(=O)CN(C(=O)NC(C)C)C[C@@H]34)cc2)cc1	16.7% [at 5 µM]
COc1ccccc1NC(=O)N1CC(=O)N2[C@H](CO)[C@H](c3ccc(C#CC(C)C)cc3)[C@H]2C1	25.9% [at 5 µM]
CCOc1ccc(-c2nc(CN3CCN(C(=O)Nc4ccccc4C(F)(F)F)CC3)c(C)o2)cc1	13.7% [at 2.6 µM]
O=C(NCCc1csc(-c2ccccc2)n1)C1CCN(C(=O)COc2ccccc2)CC1	-18.1% [at 0.68 µM]
O=C(O)c1ccc(NC(=NCCc2ccccc2)N2CCN(c3ncnc4ccccc34)CC2)cc1	6.72%
COc1ccc(NC(=O)Nc2ccc(-c3nc(-c4ccccc4)co3)cc2)cc1	-14% [at 0.68 µM]
COc1ccccc1N(Cc1nc(-c2cccc(OC)c2OC)oc1C)S(=O)(=O)c1ccccc1	3.95%
CCOc1ccccc1-c1nc(CN(c2ccccc2)S(=O)(=O)c2ccccc2)c(C)o1	15.6%
CCOc1ccccc1-c1nc(CN(c2ccccc2OC)S(=O)(=O)c2ccc(C)cc2)c(C)o1	-6.32%
COc1ccc(-c2nc(Cn3nnc(-c4nc(-c5ccccc5)no4)c3C)c(C)o2)cc1	11% [at 0.16 µM]
Cc1ccc(NC(=O)Nc2ccc(-c3nc(-c4ccccc4)co3)cc2)cc1C	24.4%
Cc1cc(-n2nnc(C(=O)N3CCC(N4CCCCC4)CC3)c2-c2ccncc2)ccc1F	-34.1%
Cc1ccccc1C(=O)N1CCC2(CC1)Nc1cc(F)ccc1-n1cccc12	-6.16% [at 1.35 µM]
COc1ccc(OCC(=O)N2CCC3(CC2)Nc2ccc(C)c(C)c2-n2cccc23)cc1	-9.59% [at 2.6 µM]
CCOC(=O)C1CCCN(c2nc(-c3ccc(Cl)cc3)nc3ccccc23)C1 (configuration not stated)	5.87% [at 0.35 µM]
Cc1noc(C)c1S(=O)(=O)N1CSC[C@@H]1C(=O)NCCc1csc(-c2ccccc2)n1	13.2% [at 1.35 µM]
Cc1cccc(NC(=O)Nc2ccc(-c3nc(-c4ccc(C)cc4C)co3)cc2)c1	-13.9% [at 0.16 µM]
COc1ccccc1-c1noc(-c2nnn(Cc3nc(-c4cccc(Cl)c4)oc3C)c2C)n1	9.3% [at 0.16 µM]

Compound	max activity
CCc1nc(OCC(=O)Nc2ccccc2C(F)(F)F)c2ccccc2n1	15.4% [at 2.6 µM]
Cc1ccc(-c2coc(-c3ccc(NC(=O)NCc4ccccc4)cc3)n2)c(C)c1	5.28% [at 0.16 µM]
COc1ccc(-c2nc(Cn3nnc(-c4nc(-c5ccccn5)no4)c3C)c(C)o2)cc1	-5.61% [at 10 µM]
COc1ccccc1-c1nc(C)c(-c2ccc(SCc3ccccc3)nn2)s1	-5.61% [at 0.68 µM]
COc1ccc2c(c1)NC1(CCN(C(=O)c3ccc(Br)cc3)CC1)c1cccn1-2	15.6% [at 0.68 µM]
O=C(C1CCN(Cc2cc3ccccc3n2Cc2cccc(Cl)c2)CC1)N1CCCC1	-6.26% [at 1.35 µM]
Cc1cccc(Cn2c(CN3CCC(C(=O)NCCCN4CCCC4=O)CC3)cc3ccccc32)c1	13.5%
O=C(NCc1cccnc1)C1CCN(Cc2cc3ccccc3n2Cc2cccc(Cl)c2)CC1	-5.31% [at 5 µM]
O=C(NCCN1CCCC1)C1CCN(Cc2cc3ccccc3n2Cc2cccc(Cl)c2)CC1	-8.03% [at 1.35 µM]
O=C(NCCCN1CCCC1=O)C1CCN(Cc2cc3ccccc3n2Cc2ccccc2)CC1	-6.87% [at 2.6 µM]
Cc1ccc(Cn2c(CN3CCC(C(=O)N4CCCC4)CC3)cc3ccccc32)cc1	17.8% [at 2.6 µM]
CC(C)C(=O)Nc1ccc(-c2nc(-c3ccccc3)co2)cc1	-22.2% [at 10 µM]
Cc1ccc(OCC(=O)Nc2ccc(-c3nc(-c4cc(C)ccc4C)co3)cc2)cc1	6.76% [at 10 µM]
CCc1ccccc1Nc1ncnc2c1cnn2-c1ccc(C)cc1C	12.3% [at 0.68 µM]
COc1ccc(OC)c(S(=O)(=O)N2CCC[C@@H]2C(=O)NCCc2csc(C)n2)c1	4.67%
COc1cccc(-c2nc3c(s2)CN(S(=O)(=O)c2ccc(C(C)C)cc2)CC3)c1	-7.98% [at 2.6 µM]
Cc1cccc(-c2nc(Cn3nnc(-c4nc(-c5ccc(F)cc5)no4)c3C)c(C)o2)c1	16.4% [at 10 µM]
OC[C@H]1O[C@@H](n2cnc3c(NC4CCCC4)nc(Cl)nc32)[C@H](O)[C@@H]1O	22.4%
Cc1ccc2[nH]c(C(=O)N3CCCC3)c(NC(=O)c3ccc(Cl)cc3)c2c1	45.1% [at 5 µM]
COc1ccccc1-c1nc(Cn2nnc(-c3nc(-c4ccc(C)c(C)c4)no3)c2C)c(C)o1	8.96% [at 0.68 µM]
Cc1cccc(C(=O)Nc2c(C(=O)N3CCN(c4ccccn4)CC3)[nH]c3ccc(C)cc23)c1	-10.7% [at 5 µM]
CN(C)CCOCC12CCCOC1CCN(C(=O)c1cccn1C)C2 (configuration not stated)	9.21%
O=C(CC1Nc2c3ccccc3nc(=S)n2C1=O)NC1CCCCC1 (configuration not stated)	24.9% [at 0.68 µM]
O=C(Cn1c(=O)c(S(=O)(=O)c2ccccc2)cc2ccccc21)NCc1ccco1	8.5% [at 0.16 µM]

Compound	max activity
O=C(NCc1cccnc1)C1CCN(Cc2cc3ccccc3n2Cc2cccc(F)c2)CC1	12.1% [at 0.16 µM]
O=C(C1CCN(Cc2cc3ccccc3n2Cc2cccc(F)c2)CC1)N1CCCC1	8.62%
Cc1cccc(Cn2c(CN3CCC(C(=O)NCc4cccnc4)CC3)cc3ccccc32)c1	15.7% [at 10 µM]
O=C(NCc1cccnc1)C1CCN(Cc2cc3ccccc3n2Cc2ccccc2)CC1	21.3% [at 1.35 µM]
CCN1CCCC1CNC(=O)C1CCN(Cc2cc3ccccc3n2Cc2ccc(Cl)cc2)CC1 (configuration not stated)	9.45%
CCN1CCCC1CNC(=O)C1CCN(Cc2cc3ccccc3n2Cc2ccccc2C)CC1 (configuration not stated)	14% [at 2.6 µM]
CCN1CCCC1CNC(=O)C1CCN(Cc2cc3ccccc3n2Cc2cccc(Cl)c2)CC1 (configuration not stated)	22% [at 10 µM]
CCc1nc(OCC(=O)Nc2ccc(Cl)c(Cl)c2)c2ccccc2n1	-17.2%
Cc1ccc(CNC(=O)Nc2ccc(-c3nc(-c4cc(C)ccc4C)co3)cc2)cc1	-8.13% [at 5 µM]
COc1ccc(CC(=O)N2CCC3(CC2)Nc2cc(OC)ccc2-n2cccc23)cc1	20.2% [at 10 µM]
COc1ccc(-c2nc(Nc3ccc(Br)cc3F)c3ccccc3n2)cc1	21.7%
O=C(NCCc1csc(-c2ccccc2)n1)[C@H]1CSCN1C(=O)COc1ccccc1	9.43%
Cc1ccc2c(c1C)-n1cccc1C1(CCN(C(=O)c3cccc(Cl)c3)CC1)N2	6.45%
O=C(C1CCCCC1)N1[C@@H](CO)[C@@H]2c3ccccc3N(S(=O)(=O)c3ccccc3)C[C@@H]21	38.7%
O=C(C1CCCCC1)N1[C@H](CO)[C@@H]2c3ccccc3N(S(=O)(=O)c3ccccc3)C[C@@H]21	26.4%
O=C(NCc1cncc2c1CCN(Cc1cccc(F)c1)C2)C1CC1	11.5%
O=C(CCc1ccccc1)Nc1ccc(-c2nc(-c3ccccc3)co2)cc1	120% [at 10 µM]
O=C(c1cccc(F)c1)N1CCCCN2[C@H](C1)[C@H](c1ccc(C#CC3(O)CCCC3)cc1)[C@@H]2CO	-13.9% [at 2.6 µM]
O=C(c1cccc(F)c1)N1CCCCN2[C@H](CO)[C@H](c3ccc(C#CC4(O)CCCC4)cc3)[C@H]2C1	-28.8% [at 21 µM]
O=C(Nc1cccc(F)c1)N1CCCCN2[C@H](C1)[C@@H](c1ccc(C#Cc3cccnc3)cc1)[C@@H]2CO	-8.44% [at 0.6 µM]
CCN(CCCNc1nc(-c2ccc(OC)cc2)nc2ccccc12)c1cccc(C)c1	21.1%
COc1ccc(NC(=O)CN2CCC3(CC2)N=C(c2ccc(F)cc2)C(=O)N3)c(OC)c1	-31.1% [at 0.35 µM]
COc1ccc(-c2nc(N3CCN(Cc4ccc5c(c4)OCO5)CC3)c3ccccc3n2)cc1	17.4% [at 2.6 µM]
Cc1ccc(N2CCN(c3nc(-c4ccc(Cl)cc4)nc4ccccc34)CC2)c(C)c1	25.4%
